Results filed as inconclusive are left out. Where a call stands in place of a potency, no number is given. Active and inactive are the calls of the source. Calls follow the shape of the dose curve; as a rule, active = well fitted cell-killing curve with a large enough effect; inconclusive = small, poorly fitted or top-dose-only effect, or effect the other way; inactive = flat fitted curve, though single readings scatter. Where a SMILES comes first, the peptide text is derived from it.
Columns and labels:
Test in all cases: Primary qHTS to identify gynecologic anti-cancer compounds using libraries of approved drugs and bioactive compounds (AID 1345084); also: nearly all actives have a fitted effect of over 55% in size
Details in all cases: Gynecologic cancer cell panel viability, ATPlite luminescence, 48 h; series mostly up to 57.5 µM
OV90 = test system: OV90
Method in brief: (§1)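 Luminescence from the ATPlite ATP-monitoring reagent indicates viable cell number; lower signal means cytotoxicity. Cells received compound 16 h after seeding and were exposed for 48 h across five concentrations.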

PA-1 = test system: PA-1
Method in brief: as §1

SKOV3 = test system: SKOV3
Method in brief: as §1

Tov-21-G = test system: Tov-21-G
Method in brief: as §1

Tov112D = test system: Tov112D
Method in brief: as §1
Potency is read from the fitted curve at half-maximal effect.

Row | SMILES | Potency (OV90) | Potency (PA-1) | Potency (SKOV3) | Potency (Tov-21-G) | Potency (Tov112D)
1 | CCOC(=O)C(=O)CCc1ccccc1 | inactive | inactive | inactive | inactive | inactive
2 | Cc1onc(-c2ccccc2)c1C(=O)Cl | inactive | inactive | inactive | inactive | inactive
3 | Cc1cc(O)c(C)c(C)c1O | inactive | inactive | inactive | inactive | inactive
4 | N#CC1(c2ccc(F)cc2)CCC(=O)CC1 | inactive | inactive | inactive | inactive | inactive
5 | CC(C)Cc1ccc(C(C)C(=O)OCc2ccccn2)cc1 (stereo not given) | inactive | inactive | inactive | inactive | inactive
6 | CCOc1ncc(F)c(=O)[nH]1 | inactive | inactive | inactive | inactive | inactive
7 | CCc1cccc2c(CCO)c[nH]c12 | inactive | inactive | inactive | inactive | inactive
8 | Cc1nn(-c2ccccc2)c(C)c1/C=N/N1CCN(Cc2ccccc2)CC1 | inactive | inactive | inactive | inactive | inactive
9 | Cc1cccc(N(C)C(=S)Oc2ccc3c(c2)C2CCC3C2)c1 (stereo not given) | 35.5 µM (active) | inactive | inactive | inactive | inactive
10 | CNC[C@H](O)[C@@H](O)[C@H](O)[C@H](O)CO | inactive | inactive | inactive | inactive | inactive
11 | CC(=O)N[C@@H](CO)C(=O)N[C@@H](CC(=O)O)C(=O)N[C@@H](CCCCN)C(=O)N1CCC[C@H]1C(=O)O (Ac-SDKP-OH) | inactive | inactive | inactive | inactive | inactive
12 | CN(C)[C@@H]1C(=O)C(C(N)=O)=C(O)[C@@]2(O)C(=O)C3=C(O)c4c(O)cccc4C[C@H]3C[C@@H]12 | inactive | inactive | inactive | inactive | inactive
13 | CC(C)N(CCC(=O)c1ccc2ccccc2c1)Cc1ccccc1 | inactive | inactive | inactive | inactive | inactive
14 | CC(C)C(=O)Nc1cccc(C(F)(F)F)c1 | inactive | inactive | inactive | inactive | inactive
15 | CCCC(CCC)(C(=O)OCC)C(=O)OCC | inactive | inactive | inactive | inactive | inactive
16 | Cc1cnc(NS(=O)(=O)c2ccc(N)cc2)nc1 | inactive | inactive | inactive | inactive | inactive
17 | O=C(O)C1CCC1 | inactive | inactive | inactive | inactive | inactive
18 | O=C(O)Cn1c(=O)n(Cc2ccc(Br)cc2F)c(=O)c2ccc(Cl)cc21 | inactive | inactive | inactive | inactive | inactive
19 | COC(=O)c1cc(Cl)ccc1OC | inactive | inactive | inactive | inactive | inactive
20 | Oc1ccccc1-c1nnco1 | inactive | inactive | inactive | inactive | inactive
21 | O=C(CCOCCOCCOCCOCCC(=O)Nc1c(I)cc(I)c(C(=O)O)c1I)Nc1c(I)cc(I)c(C(=O)O)c1I | inactive | inactive | inactive | inactive | inactive
22 | Cc1nc(N)nc(N)c1-c1ccc(Cl)c(Cl)c1 | 0.891 µM (active) | 3.16 µM (active) | inactive | 0.794 µM (active) | 3.55 µM (active)
23 | CCOc1ccccc1OCC1CNCCO1 (stereo not given) | inactive | inactive | inactive | inactive | inactive
24 | COc1cc2c(cc1OC)C(=O)CC2 | inactive | inactive | inactive | inactive | inactive
25 | CC1(C)O[C@@H]2C[C@H]3[C@@H]4C[C@H](F)C5=CC(=O)C=C[C@]5(C)[C@@]4(F)[C@@H](O)C[C@]3(C)[C@]2(C(=O)CO)O1 | inactive | inactive | inactive | inactive | inactive
26 | CCN(CC)CC(=O)Nc1c(C)cccc1C(=O)OC | inactive | inactive | inactive | inactive | inactive
27 | CCCCOC(=O)CCCCCCCCC(=O)OCCCC | inactive | inactive | inactive | inactive | inactive
28 | O=[N+]([O-])c1cncn1CCN1CCOCC1 | inactive | inactive | inactive | inactive | inactive
29 | CCC[C@H](N[C@@H](C)C(=O)N1[C@H](C(=O)O)C[C@@H]2CCCC[C@@H]21)C(=O)OCC | inactive | inactive | inactive | inactive | inactive
30 | CN1CC(=O)N2[C@H](c3ccc4c(c3)OCO4)c3[nH]c4ccccc4c3C[C@@H]2C1=O | inactive | inactive | inactive | inactive | inactive

From PubChem BioAssay (NCATS)
